Laboratory results reported in PubChem BioAssay (Tox21).
Records with an inconclusive call do not appear. Where a call stands in place of a potency, no number is given. A number with no mark means an inactive call. Active and inactive are the calls of the source. Unless noted, calls come from the whole dose curve.

What was measured:
[1] = qHTS assay to identify small molecule agonists of the NFkB signaling pathway (AID 1159509; active = well fitted curve in the direction sought with a large enough effect in the signal ratio in the repeat runs, not every such curve was filed as active; the % refers to the signal ratio; note: series mostly up to about 61 µM)
Outline: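 NFkB-bla ME-180 cells with a beta-lactamase reporter under an NF-kB response element were plated overnight, treated with compounds in DMSO for 5 hr at 37 C, then loaded with FRET substrate for 1.5 hr at room temperature.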

[2] = qHTS assay to identify small molecule agonists of the NFkB signaling pathway - cell viability counter screen (AID 1159515); note: series mostly up to about 61 µM; nearly all actives have a fitted effect of over 55% in size
Outline: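 5 hr compound treatment of NFkB-bla ME-180 cells (2,000/well, seeded overnight beforehand), followed by reporter substrate for 1.5 hr. CellTiter-Glo added afterward; luminescence after 30 min RT.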

[3] = qHTS assay to identify small molecule agonists of the endoplasmic reticulum stress response signaling pathway (AID 1159516; active = well fitted activation curve with a large enough effect in the signal ratio in the repeat runs, not every such curve was filed as active; the % refers to the signal ratio)
Outline: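 Reporter HeLa cells (ESRE-beta-lactamase) underwent 5 hr compound incubation at 37 C and 5% CO2 in quantitative HTS format. Detection followed 2 hr of FRET substrate loading at room temperature.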

[4] = qHTS assay to identify small molecule agonists of the endoplasmic reticulum stress response signaling pathway - cell viability counter screen (AID 1159517);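 note: HeLa cells carrying an ER stress response element beta-lactamase reporter; series mostly up to about 61 µM; nearly all actives have a fitted effect of over 50% in size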
Outline: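 Luminescence readout: CellTiter-Glo, 30 min RT, same wells as the ESRE-bla reporter read. HeLa ESRE-bla, 1,500 cells/well, o/n 37 C; cpd 5 hr 37 C/5% CO2.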

[5] = qHTS assay to identify small molecule antagonists of the retinoid-related orphan receptor gamma (ROR-gamma) signaling pathway - cell viability counter screen (AID 1159520; active = well fitted curve in the direction sought with a large enough effect in the repeat runs; an effect the other way counts as inactive or inconclusive; note: nearly all actives have a fitted effect of over 50% in size)
Outline: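 Tet-on ROR gamma CHO cells (1,000/well) were plated 4 hr, given compounds in DMSO for 2 hr at 37 C, then induced with 1 uM final doxycycline for 16 hr. Viability was read as ATP by CellTiter-Glo luminescence after 30 min.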

[6] = molecular target: Nuclear receptor ROR-gamma (Homo sapiens) (UniProt P51449); test: qHTS assay to identify small molecule antagonists of the retinoid-related orphan receptor gamma (ROR-gamma) signaling pathway (AID 1159521; active = well fitted curve in the direction sought with a large enough effect in the repeat runs; an effect the other way counts as inactive or inconclusive;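 note: CHO cells with doxycycline inducible ROR-gamma driving an RORE luciferase reporter; top concentration of the series differs between compounds; nearly all actives have a fitted effect of over 50% in size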)
Outline: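 Test compounds were applied to Tet-on RORγ CHO cells 2 h ahead of doxycycline hyclate (1 uM final). Luciferase reporter activity was quantified by luminescence after 16 h at 37 C and 5% CO2.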

[7] = qHTS assay to identify small molecule agonists of the AP-1 signaling pathway - cell viability counter screen (AID 1159525); note: nearly all actives have a fitted effect of over 55% in size
Outline: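 ME-180 AP-1-bla, 2500 cells/well, Opti-MEM + 0.5% dialyzed FBS; overnight 37 °C; cpd 15-pt titration, 5 h 37 °C; CellTiter-Glo 30 min RT; luminescence read; normalised to TOAB and DMSO controls.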

[8] = qHTS assay to identify small molecule agonists of the AP-1 signaling pathway (AID 1159526)
[9] = molecular target: Retinoic acid receptor RXR-alpha (Homo sapiens) (UniProt P19793); test: qHTS assay to identify small molecule agonists of the RXR signaling pathway (AID 1159527); note: nearly all actives have a fitted effect of over 35% in size; note: potency is the fitted concentration of half-maximal effect
Chain of Retinoic acid receptor RXR-alpha (Homo sapiens) (P19793 whole entry, looked up): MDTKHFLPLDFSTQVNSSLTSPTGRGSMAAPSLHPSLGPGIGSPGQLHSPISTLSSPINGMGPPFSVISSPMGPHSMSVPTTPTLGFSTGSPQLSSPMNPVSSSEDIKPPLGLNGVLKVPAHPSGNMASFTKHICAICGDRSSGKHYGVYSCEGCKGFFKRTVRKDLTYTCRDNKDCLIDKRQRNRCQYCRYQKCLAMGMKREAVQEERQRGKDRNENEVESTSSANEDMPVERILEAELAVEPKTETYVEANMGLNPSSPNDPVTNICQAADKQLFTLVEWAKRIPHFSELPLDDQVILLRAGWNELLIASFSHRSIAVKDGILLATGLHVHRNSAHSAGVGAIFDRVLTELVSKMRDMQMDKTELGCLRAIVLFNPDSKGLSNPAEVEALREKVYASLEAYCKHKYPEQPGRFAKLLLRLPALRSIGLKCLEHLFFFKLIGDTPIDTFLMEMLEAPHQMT
Outline: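 Using 9-cis retinoic acid as the reference agonist, chemicals were tested in HEK 293T cells […] for 16 hr; substrate loading lasted 2 hr at room temperature.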

| SMILES | outcome [1] | outcome [2] | outcome [3] | outcome [4] | outcome [5] | outcome [6] | outcome [7] | outcome [8] | Potency [9] |
| --- | --- | --- | --- | --- | --- | --- | --- | --- | --- |
| C=CC(=O)OCC1CCCO1 (stereo unspecified) | inactive | inactive | inactive | inactive | inactive | inactive | inactive | inactive | inactive |
| C=Cc1ccc(C(C)(C)C)cc1 | inactive | inactive | inactive | inactive | inactive | inactive | inactive | inactive | inactive |
| CCCCSCCCC | inactive | inactive | inactive | inactive | inactive | inactive | inactive | inactive | 21.9 µM (active) |
| OCC(O)CN1CCN(c2ccccc2)CC1 (stereo unspecified) | inactive | inactive | inactive | inactive | inactive | inactive | inactive | inactive | inactive |
| CC1=C(C(=O)O)N2C(=O)[C@@H](NC(=O)[C@H](N)c3ccccc3)[C@H]2SC1 | inactive | inactive | inactive | inactive | inactive | inactive | inactive | inactive | – |
| COP(=O)(O)OP(=O)(O)OC | inactive | inactive | inactive | inactive | inactive | inactive | inactive | inactive | inactive |
| CCO | inactive | inactive | inactive | inactive | inactive | inactive | inactive | inactive | inactive |
| O=C(Cn1ccnc1[N+](=O)[O-])NCc1ccccc1 | inactive | inactive | inactive | inactive | inactive | inactive | inactive | inactive | inactive |
| OC1OCCOC1O (stereo unspecified) | inactive | inactive | inactive | inactive | inactive | inactive | inactive | inactive | inactive |
| CC1=NN(c2ccc(S(=O)(=O)O)cc2)C(=O)C1 | inactive | inactive | inactive | inactive | inactive | inactive | inactive | inactive | inactive |
| OC[C@H]1O[C@@H](O[C@@H]2[C@@H](CO)O[C@](O)(CO)[C@H]2O)[C@H](O)[C@@H](O)[C@H]1O | inactive | inactive | inactive | inactive | inactive | inactive | inactive | inactive | inactive |
| N#Cc1cscn1 | inactive | inactive | inactive | inactive | inactive | inactive | inactive | inactive | inactive |
| CCC/C=C(\C=O)CC | inactive | inactive | inactive | inactive | inactive | inactive | inactive | inactive | inactive |
